According to PubChem BioAssay (NCI):
This is part of a sample that, as a whole, favours compounds with a hit. Of some 83,000 tested, about 20% had one in any assay.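 Activity criterion: percent growth below 10, measured after cells in 96-well plates were exposed to a single compound concentration for 48 hours.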 Unmarked numbers belong to inactive results. Activity calls are given as the source filed them.

Columns and labels:
Test in all cases: NCI-60 one-dose screen, 48 h (100 = growth as untreated, 0 = no growth, -100 = all killed)
Details in all cases: 10 µM unless noted
DU-145 prostate = test system: DU-145 prostate
K-562 leukemia = test system: K-562 leukemia
MALME-3M melanoma = test system: MALME-3M melanoma
MDA-MB-231 breast = test system: MDA-MB-231 breast
RXF 393 renal = test system: RXF 393 renal
SF-268 CNS = test system: SF-268 CNS
SF-295 CNS = test system: SF-295 CNS
SF-539 CNS = test system: SF-539 CNS
UACC-257 melanoma = test system: UACC-257 melanoma
M14 melanoma = test system: M14 melanoma
HCT-15 colon = test system: HCT-15 colon
HT29 colon = test system: HT29 colon
SNB-75 CNS = test system: SNB-75 CNS
SNB-19 CNS = test system: SNB-19 CNS
U251 CNS = test system: U251 CNS
PC-3 prostate = test system: PC-3 prostate
SK-MEL-5 melanoma = test system: SK-MEL-5 melanoma
UACC-62 melanoma = test system: UACC-62 melanoma
LOX IMVI melanoma = test system: LOX IMVI melanoma
SK-MEL-28 melanoma = test system: SK-MEL-28 melanoma

Structure (SMILES)	growth (DU-145 prostate)	growth (K-562 leukemia)	growth (MALME-3M melanoma)	growth (MDA-MB-231 breast)	growth (RXF 393 renal)	growth (SF-268 CNS)	growth (SF-295 CNS)	growth (SF-539 CNS)	growth (UACC-257 melanoma)	growth (M14 melanoma)	growth (HCT-15 colon)	growth (HT29 colon)	growth (SNB-75 CNS)	growth (SNB-19 CNS) [%]	growth (U251 CNS)	growth (PC-3 prostate)	growth (SK-MEL-5 melanoma)	growth (UACC-62 melanoma)	growth (LOX IMVI melanoma)	growth (SK-MEL-28 melanoma)
CCN(CC)CCCC(Nc1c2ccc(Cl)cc2nc2ccc(OC)cc12)c1ccncc1 (stereo not given)	70.6%	32.6%	76.7%	59.3%	65.4%	77.8%	89.9%	62.9%	114%	113%	54.8%	43.7%	87%	81	79.3%	66.6%	88.4%	103%	63%	85.6%
O=C(c1ccc(F)cc1)C1CCN(CCn2c(=O)[nH]c3ccccc3c2=O)CC1	108%	100%	89.3%	110%	115%	103%	97.6%	103%	110%	104%	105%	98.4%	92.6%	110	101%	87.4%	94.2%	102%	98.7%	108%
COC12C=C/C(=C(/C(=O)OCc3ccccn3)C(=O)CCCCCCCCC3(OC)C=C/C(=C(/C(=O)OCc4ccccn4)C(=O)CCCCCCCC1)O3)O2	-24.5% (active)	-0.106% (active)	-60.1% (active)	7.85% (active)	-82.5% (active)	-8.87% (active)	-25.7% (active)	-28.3% (active)	11%	-23.3% (active)	-37.5% (active)	3.23% (active)	1.28% (active)	12.5	-25.6% (active)	-37.4% (active)	-83.3% (active)	-52.5% (active)	-69.6% (active)	-11.1% (active)
CC(Cc1cccc2ccccc12)C(N)=O (stereo not given)	110%	104%	111%	100%	113%	106%	100%	96.6%	104%	108%	101%	101%	98.6%	104	105%	93.8%	101%	98.8%	101%	108%
Cc1oc2ccc(O)c(CN3CCCCCC3)c2c1C(=O)Nc1ccc(C(F)(F)F)cc1	64.8%	29.6%	49.9%	49%	50.4%	75.4%	48.8%	61.2%	82%	58.1%	45.1%	80.5%	50.6%	69.9	55.1%	45.7%	70%	67.3%	39.2%	76.9%
COc1ccc(C2CC(=O)Oc3c(OC)c4c(c(OC)c32)OCO4)cc1 (stereo not given)	112%	61.1%	94.5%	100%	99.6%	99.3%	102%	98.6%	101%	98.8%	87.6%	99.4%	98.6%	107	99.6%	106%	105%	91.1%	90.3%	95.6%
Nc1ncc(-c2ccc3ncnc(N4CCc5cc(F)c(Cl)cc54)c3c2)cn1	33.4%	61.4%	53.6%	30%	1.88% (active)	39.8%	56.2%	48.5%	67.6%	61.1%	44.2%	41.8%	-6.4% (active)	59.6	54.8%	28.3%	59.9%	23.8%	37.6%	65.1%
CO[C@H]1/C=C/O[C@@]2(C)Oc3c(C)c(O)c4c(O)c(c5c(nc6cc(C)ccn65)c4c3C2=O)NC(=O)/C(C)=C\C=C\[C@H](C)[C@H](O)[C@@H](C)C(O)[C@@H](C)[C@H](OC(C)=O)[C@@H]1C (stereo not given in full)	114%	95.3%	93.4%	104%	111%	102%	102%	105%	106%	94.4%	103%	96.7%	86.4%	99.9	98.2%	90.4%	103%	98%	95.9%	104%
Cc1cc([N+](=O)[O-])ccc1NC(=O)c1ccc2c(c1)nc(-c1ccccc1)n2C1CCCCC1	105%	49.9%	80.4%	84.4%	96.5%	77.1%	80.5%	92.2%	92.4%	74.9%	51.9%	44.5%	80.9%	119	91.4%	77.4%	62.3%	95%	64%	117%
CCCCCCCCNc1ncnc2c1ncn2Cc1nnc2c3ccccc3c(Cl)nn12	49%	14.8%	69.9%	55.4%	36.1%	35.5%	61.8%	49.9%	46.9%	34.5%	32.8%	44.1%	37.6%	56.2	44.8%	36.5%	39.3%	29.9%	12.8%	62.9%
COc1nc2ccccc2cc1/C=C1/C=C(c2ccccc2)NC1=O	55.8%	13.1%	38.3%	46.1%	46%	48.8%	28.5%	19.6%	60.7%	24.6%	30.3%	10%	28.8%	43.4	31%	55.1%	39.4%	32.1%	38.8%	58.9%
Cc1nc2cccc(NCc3ccc(C(=O)NO)cc3)c2c(=O)n1-c1ccccc1	26.7%	18.7%	35.3%	48.2%	28.2%	54%	16%	15.1%	53.4%	32.8%	31.3%	26.4%	42.6%	40.8	-16.7% (active)	27%	8.27% (active)	-17.7% (active)	26.6%	35.7%
Cc1cc2c(C(C)C)c(O)c(O)c(/C=N/O)c2c(O)c1-c1c(C)cc2c(C(C)C)c(O)c(O)c(/C=N/O)c2c1O	-93.8% (active)	-9.09% (active)	51%	25.5%	-1.98% (active)	26.3%	16.7%	-11.3% (active)	11.6%	7.91% (active)	29.3%	1.38% (active)	80.3%	30.4	1.13% (active)	27.9%	16.3%	9.12% (active)	-22.9% (active)	19.8%
O=c1c(Cc2ccc(F)cc2)cc(-c2ccccc2)nn1C/C(=N/O)c1ccccc1	79.6%	29.2%	35.8%	43.1%	28.5%	52.6%	31.9%	81.9%	53.8%	37.5%	44.5%	20.3%	57.8%	58.3	34.5%	25.9%	36.6%	33.6%	53.1%	62%
CC(=O)CC(=O)c1ccccc1.[Cu+2]	98.4%	99%	95.2%	96.5%	125%	118%	105%	105%	102%	107%	94.3%	106%	121%	96.6	105%	96.8%	82.8%	95.8%	83.9%	105%
CCOC(=O)c1ccc2c(c1)[n+](=O)c(C(C)=O)c(C(F)(F)F)n2[O-]	-88.5% (active)	-76.7% (active)	-40% (active)	22.2%	31.6%	-51.8% (active)	23%	29.7%	-37.1% (active)	8.64% (active)	-36% (active)	-0.876% (active)	25.6%	17.4	6.13% (active)	-45.7% (active)	-94.3% (active)	2.99% (active)	-59.7% (active)	27.9%
